Compound activity (PubChem)
PDI turbidity: inhibitors of human PDI, primary screen, biochemical, turbidity, single point, plate reader | inhibition, % at 10 µM | AID 588391, 2011 | PDI insulin aggregation turbidity, A650, 90 min | 350,000 tested, 0.052% active | Protein disulfide-isomerase (Homo sapiens), P07237;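 active = mean inhibition across replicates of 30% or more, whatever share of single replicates reach that level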
Target sequence (P07237 whole entry, looked up): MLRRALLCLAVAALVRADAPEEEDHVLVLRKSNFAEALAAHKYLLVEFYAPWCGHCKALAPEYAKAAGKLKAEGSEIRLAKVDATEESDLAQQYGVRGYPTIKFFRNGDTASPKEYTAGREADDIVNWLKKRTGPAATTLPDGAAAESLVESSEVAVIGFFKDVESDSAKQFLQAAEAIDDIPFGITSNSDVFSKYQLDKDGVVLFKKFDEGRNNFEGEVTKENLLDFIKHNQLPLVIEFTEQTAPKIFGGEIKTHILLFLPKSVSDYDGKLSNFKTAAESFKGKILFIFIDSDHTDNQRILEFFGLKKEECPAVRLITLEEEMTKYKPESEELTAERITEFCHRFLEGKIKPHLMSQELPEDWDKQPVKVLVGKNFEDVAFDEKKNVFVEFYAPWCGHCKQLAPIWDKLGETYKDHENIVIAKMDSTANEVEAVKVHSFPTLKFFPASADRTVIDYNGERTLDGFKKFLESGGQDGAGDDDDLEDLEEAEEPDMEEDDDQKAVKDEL
PglD inh: C. jejuni PglD acetyltransferase inhibitors, primary screen, biochemical, DTNB colorimetric, single point. UDP-N-acetylbacillosamine N-acetyltransferase PglD (Campylobacter jejuni). purified PglD enzyme, DTNB colorimetric CoA detection. inhibition, % at 12.5 µM. 360,000 tested, 0.098% active. AID 602405, 2012; in the data active = inhibition above about 16%, passing the limit was not always enough
ERp5 inh: inhibitors of ERp5-driven insulin aggregation, primary screen, biochemical, turbidity, absorbance 650 nm, single point; 90 min; inhibition, % at 9.99 µM; 350,000 tested, 0.05% active; AID 651711, 2012;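 active = mean replicate inhibition above about 25%, with every replicate also reaching it, limit read from the data, passing the limit was not always enough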
ARNT TACC3 PPI: disruptors of ARNT/TACC3 protein interaction, primary screen, biochemical, AlphaScreen, single concentration; inhibition, % at 9.99 µM; 390,000 tested, 0.66% active; Transforming acidic coiled-coil-containing protein 3 (Homo sapiens), Q9Y6A5; AID 623870, 2012; AlphaScreen His-ARNT PAS-B/GST-TACC3 binding, luminescence; TACC3 fragment carries E629A point mutation;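 active = mean inhibition of replicates at least 50% and at least half of replicates each reaching 50%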;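 also: 0% = complete ARNT plus TACC3 wells and 100% = ARNT alone without TACC3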
CendR NRP1 mod: modulators of CendR peptide binding to NRP-1, primary screen, biochemical, fluorescence polarization, uHTS. FAM-RPARPAR peptide binding to NRP-1. 360,000 tested, 0.85% active. inhibition, % at 25 µM. AID 602438, 2012;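 active = inhibition or corrected inhibition above about 18%, plus a signal ratio from 0.5 to 1.5, limit read from the data, passing the limit was not always enough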
ALR inh: inhibitors of human ALR sulfhydryl oxidase, primary screen, biochemical, H2O2 detection, HRP-luminol luminescence, single point; FAD-linked sulfhydryl oxidase ALR (Homo sapiens), P55789; inhibition, % (no concentration beside the values); 290,000 tested, 3.8% active; AID 485317, 2010; purified ALR, DTT oxidation;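 active = mean replicate inhibition above about 79%, with every replicate also reaching it, limit read from the data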
Target sequence (P55789 whole entry, looked up): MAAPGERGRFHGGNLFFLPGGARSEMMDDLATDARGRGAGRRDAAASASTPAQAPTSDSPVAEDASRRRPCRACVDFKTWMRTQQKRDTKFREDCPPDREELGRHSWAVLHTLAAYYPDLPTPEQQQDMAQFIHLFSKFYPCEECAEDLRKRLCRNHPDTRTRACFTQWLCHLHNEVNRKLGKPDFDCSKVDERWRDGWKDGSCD
* hit, by the source's call; / = no result given; + = active, no number. This excerpt belongs to a sample that is enriched for hits.

SMILES | PDI turbidity | PglD inh | ERp5 inh | ARNT TACC3 PPI | CendR NRP1 mod | ALR inh
Oc1ccccc1C1=NCCNC(C(F)(F)F)=C1 | 4.6 | / | -1.2 | -5.3 | -5.5 | 26.6
C[C@H](O)C#Cc1cnc2c(c1)C(=O)N([C@H](C)CO)C[C@@H](C)[C@H](CN(C)Cc1ccccn1)O2 | / | -3.7 | 7.3 | -0.8 | / | /
O=C(C[C@H]1CC[C@H]2[C@@H](COC[C@H](O)CN2C(=O)c2ccncc2)O1)NC1Cc2ccccc2C1 | / | 8.3 | 2.7 | 4.0 | / | /
C/C(Cl)=C/CSc1nn2c(=O)c3ccccc3nc2s1 | 0.5 | -1.0 | 2.5 | 20.7 | 25.7* | 10.2
O=C(CSc1ccc(Br)cc1)NC1CCS(=O)(=O)C1 (stereo unspecified) | -4.1 | -4.8 | -1.4 | 27.0 | 7.1 | /
C[C@H](O)C#Cc1ccc2c(c1)O[C@H](CN(C)Cc1ccc(-c3ccccc3)cc1)[C@H](C)CN([C@@H](C)CO)S2(=O)=O | / | -5.0 | -4.8 | 15.5 | / | /
CCn1c(SCC(=O)c2ccc(O)c(O)c2)nnc1-c1ccccc1OC | -3.7 | -3.6 | / | -7.4 | -63.5 | 98.8*
O=C(COc1ccccc1)Nc1cccc(-c2nnc(-c3ccccc3)o2)c1 | -7.6 | 1.8 | / | -3.5 | -16.4 | -1.3
COc1ccc(C=Nc2cccnc2N)cc1 | -4.3 | 4.1 | / | 28.4* | 8.3 | 1.3
CCCNC(=O)N1C[C@@H]2[C@H](c3ccccc31)[C@@H](CO)N2Cc1ccccc1F | / | 1.8 | -12.1 | -3.7 | / | /
O=C(c1ccc(F)cc1)N1CC(=O)N2[C@H](C1)[C@@H](c1ccc(C#Cc3ccc(F)cc3)cc1)[C@@H]2CO | / | / | -1.7 | / | / | /
CCCCn1nc(NS(=O)(=O)c2cccc3nonc23)c2cc3cccc(C)c3nc21 | 0.0 | -2.0 | 2.1 | 1.9 | 6.9 | 98.3*
COc1ccc(/C=C/C(=O)NCC(=O)N/N=C/c2ccc(OC)cc2)cc1 | 2.6 | / | 2.4 | -10.6 | 19.8* | 21.7
CCC(=O)N1CC2(C1)CN(C(C)=O)[C@H](CO)c1[nH]c3cc(OC)ccc3c12 | / | / | -0.2 | / | / | /
CCOC(=O)N1CCC(NC(=O)c2ccc3c(c2)N(Cc2ccc(F)cc2)CCS3)CC1 | / | -3.6 | -0.9 | / | -6.2 | 36.3
Cc1nn(-c2ccccc2)c(C)c1/C=N/NC(=O)c1cc(O)cc(O)c1 | -1.3 | -0.7 | 16.1 | 40.3 | 15.7 | 29.0
CCc1cc(C(=O)OC)c(NC(=O)CN2CCN(C(=O)c3ccco3)CC2)s1 | 0.0 | -1.5 | -10.1 | -1.9 | 25.6* | -3.2
CN1c2ccc(C#Cc3ccc(F)cc3)cc2[C@@H]2[C@@H](CCN2S(=O)(=O)c2ccccc2F)[C@H]1CO | / | -1.7 | -1.6 | -5.5 | / | /
O=C(NC(=S)Nc1ccccc1)c1ccc(Br)o1 | 6.6 | 8.5 | 0.0 | -21.1 | -9.6 | 12.8
O=C(O)c1ncn(Cc2ccc(Br)cc2)c1C(=O)O | 0.2 | / | -3.6 | 46.0* | -9.5 | 4.1
CCC1(c2ccc(Cl)cc2)NC(=S)N(c2ccc(C)c(C)c2)N1 (stereo unspecified) | -5.2 | / | -4.6 | / | -2.1 | 96.9*
O=c1cc(O)nc(SCc2ccc(Cl)cc2)[nH]1 | -33.2 | 2.1 | / | 15.5 | -1.9 | 97.9*
COc1cc2cccc(OC)c(=O)c2c(O)c1OC | 24.3 | 0.7 | 0.0 | / | -7.1 | /
COc1ccc(NC(=O)/C(C#N)=C\c2ccc(N3CCOCC3)o2)cc1 | 11.3 | / | 0.9 | 8.4 | 132.6 | 79.6*
Cc1ccc(SCC(=O)NC2CCS(=O)(=O)C2)cc1C (stereo unspecified) | 17.1 | / | -2.2 | / | 9.8 | 99.1*
SMILES | PDI turbidity | PglD inh | ERp5 inh | ARNT TACC3 PPI | CendR NRP1 mod | ALR inh
COc1ccc(NC(=O)N(C)C[C@@H]2Oc3c(NC(=O)Nc4ccc5c(c4)OCO5)cccc3C(=O)N([C@@H](C)CO)C[C@@H]2C)cc1 | / | 2.8 | -3.9 | -0.5 | / | /
CC(C)=C1C(=O)NN(c2ccc(F)c(Cl)c2)C1=O | 12.1 | 5.3 | -4.1 | -9.2 | -3.7 | 94.2*
CCS(=O)(=O)C(C)(CCl)C(=O)Nc1ccc(C(=O)OC)cc1 (stereo unspecified) | 0.4 | 0.7 | 3.2 | + | 4.9 | -7.0
Cc1ccc(S(=O)(=O)N/N=C/c2ccc(O)c(O)c2)cc1[N+](=O)[O-] | 6.8 | 6.1 | 1.1 | -2.3 | -8.2 | 99.1*
Clc1ccc(C2NCCc3sccc32)cc1 (stereo unspecified) | -37.7 | / | 3.5 | / | -9.5 | -1.7
CCCN(C)C[C@H]1Oc2cc(C#CC(C)(C)O)ccc2S(=O)(=O)N([C@H](C)CO)C[C@H]1C | / | 3.5 | -9.4 | -0.5 | / | /
COc1ccc(-c2cc(C(F)(F)F)nc(SCC(=O)Nc3cc(C)on3)n2)cc1OC | -9.1 | 3.7 | / | 21.0 | 39.0* | -3.7
CCCNC(=O)C[C@@H]1C[C@@H]2c3cc(NS(=O)(=O)c4ccccc4)ccc3O[C@@H]2[C@@H](CO)O1 | / | -6.0 | / | 0.9 | / | /
CC(C)NC(=O)Nc1ccc2c(c1)C(=O)N([C@H](C)CO)C[C@H](C)[C@@H](CN(C)C(=O)NC(C)C)OCCCC[C@H](C)O2 | / | 0.4 | 0.5 | -27.0 | / | /
CCCCCCCCN1[C@@H](CC(=O)OCC)c2ccc(C(F)(F)F)cc2S1(=O)=O | 1.1 | 4.8 | -5.1 | / | 3.1 | -0.4
Cc1c(C(=O)Nc2ccc(S(=O)(=O)NCC3CCCO3)cc2)cccc1[N+](=O)[O-] (stereo unspecified) | 6.2 | / | 0.5 | 20.7 | 37.7* | -4.0
CCCNC(=O)N(C)C[C@@H]1Oc2cc(C#CC(C)(C)O)ccc2S(=O)(=O)N([C@H](C)CO)C[C@@H]1C | / | 6.3 | 0.2 | -6.7 | / | /
Cn1c(=Nc2ccc(N3CCOCC3)cc2)ccc2ccccc21 | 0.5 | -5.4 | / | 1.6 | 13.0 | 99.2*
S=C(Nc1ccc(Cl)cc1)Nc1ccc2cn[nH]c2c1 | -1.2 | / | -1.3 | -2.3 | -3.8 | -12.0
O=C(CSc1ncnc2ccccc12)NCC(=O)c1ccccc1 | -6.9 | / | 0.2 | -5.8 | -3.3 | 96.9*
COc1ccc(-c2nc(CS(=O)CC(=O)NC3CCCCC3C)c(C)o2)cc1 (stereo unspecified) | -7.8 | 5.7 | -4.9 | -0.9 | -3.0 | 99.0*
ClCc1cc2ccccc2nc1Cl | -0.8 | / | 1.6 | / | -7.4 | -5.3
O=C(c1ccccc1)N1C[C@@H]2[C@H](c3ccccc31)[C@H](CO)N2C(=O)Nc1ccccc1Cl | / | -0.3 | -1.1 | 0.3 | / | /
Cc1cc(=O)[nH]c(N/N=C/C2=C(N3CCOCC3)C(=C\c3ccc(Cl)cc3)/CC2)n1 | 0.1 | / | 1.5 | 24.5* | -30.9 | 97.8*
O=S(=O)(O)c1cccc2c(N=Nc3ccc(O)c4ncccc34)cccc12 | 13.0 | -0.3 | 1.6 | 72.8* | 54.1 | 33.0
Cc1nccn1CC(=O)c1ccc(O)c(O)c1 | -4.6 | -4.3 | 2.5 | 0.4 | 8.9 | 87.0*
COc1cccc(CNc2nc3cc(-c4ccc(OC)cc4C)sc3c(=O)n2C)c1 | -5.3 | 0.5 | 2.2 | / | 25.0* | /
